Test results reported in PubChem BioAssay.
Values without a mark were called inactive. How the calls were made is not given here.

Target: Pantothenate synthetase (Mycobacterium tuberculosis (strain ATCC 25618 / H37Rv)) (UniProt P9WIL5)
Assay: Recombinant Mtb pantothenate synthetase (PanC) inhibitors, coupled enzyme, confirmatory (AID 375);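 further: 0% = full reaction with vehicle and 100% = no enzyme background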
Conditions: coupled enzyme assay; at 10 µM, active compounds read high

Pantothenate synthetase (Mycobacterium tuberculosis (strain ATCC 25618 / H37Rv)), sequence (P9WIL5 whole entry, looked up): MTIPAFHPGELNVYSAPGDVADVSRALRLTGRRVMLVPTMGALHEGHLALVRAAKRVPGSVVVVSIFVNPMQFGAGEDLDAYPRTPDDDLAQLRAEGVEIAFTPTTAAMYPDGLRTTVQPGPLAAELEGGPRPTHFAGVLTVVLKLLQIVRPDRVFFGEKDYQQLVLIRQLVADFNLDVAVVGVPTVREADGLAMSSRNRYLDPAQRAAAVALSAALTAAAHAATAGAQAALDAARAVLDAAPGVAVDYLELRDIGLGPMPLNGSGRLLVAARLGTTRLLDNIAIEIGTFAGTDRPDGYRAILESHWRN

`COC(=O)c1ccc(-c2ccc(CNCC(O)c3ccccc3)o2)cc1` (stereo not given) was tested. Which inhibition did it give?
Its inhibition is 1%.

How did the inhibition turn out when `CCOc1cc(C2C(C(=O)c3ccccc3)=C(C(=O)OC)Nc3nnnn32)ccc1O` (stereo not given) was run?
The inhibition was 0%.

How did the inhibition turn out when `O=C(OCC(=O)N1CCCCCC1)c1cccs1` was run?
Its inhibition is 0%.

How did the inhibition turn out when `O=C(NCC(=O)N1CCC(N2CCCCC2)CC1)C1CCCCC1` was run?
The inhibition was 3%.

How did the inhibition turn out when `CC(=O)N1CN(C2CCCC2)Cc2c1sc1c2CCCC1` was run?
Its inhibition is 0%.

How did the inhibition turn out when `O=C1CC(c2ccc(S(=O)(=O)N3CCN(c4ccccc4)CC3)cc2)CN1` (stereo not given) was run?
Its inhibition is 0%.

Which inhibition does the source give for `CCOC(=O)CSC1=C(C#N)C(c2ccc(C)o2)CC(=O)N1` (stereo not given) here?
The inhibition was 0%.

How did the inhibition turn out when `COc1ccc(CN(C(=O)CNC(=O)c2ccco2)C(C(=O)NC2CCCC2)c2ccco2)cc1` (stereo not given) was run?
Its inhibition is 5%.

`CCC(C)(C(=O)NC1CCCCC1)N(CC1CCCO1)C(=O)c1ccccn1` (stereo not given) was tested. Which inhibition did it give?
The inhibition was 0%.

With `CCOC(=O)c1cccc(NC(=O)CS(=O)(=O)Cc2nc(-c3cccc(OC)c3)oc2C)c1` as the compound, how does the inhibition read?
Its inhibition is 0%.

How did the inhibition turn out when `CCn1c(CSc2nc(C)cc(C)n2)nnc1SCC(=O)Nc1ccccc1` was run?
Its inhibition is 5%.

With `CN1CCN(c2nc(-c3ccncc3)nc3ccccc23)CC1` as the compound, how does the inhibition read?
Its inhibition is 0%.

With `COc1cc(CN(C)CC(=O)c2[nH]c(C)c(C(C)=O)c2C)ccc1OC(F)F` as the compound, how does the inhibition read?
The inhibition was 0%.

`CC(C)C(c1nnnn1CC1CCCO1)N1CCN(Cc2ccc3c(c2)OCO3)CC1` (stereo not given) was tested. Which inhibition did it give?
Its inhibition is 0%.

With `Cc1cc(=O)oc2cc(Oc3ncccn3)ccc12` as the compound, how does the inhibition read?
Its inhibition is 6%.

Which inhibition does the source give for `CCc1nnc(NC(=O)CSc2nc(-c3ccc(OC)cc3)ns2)s1` here?
The inhibition was 0%.

How did the inhibition turn out when `COc1ccc(CCNC(=O)c2cc(C(C)C)on2)cc1OC` was run?
The inhibition was 1%.

Which inhibition does the source give for `COC(=O)Cc1c(C)nc2nc(-c3ccco3)[nH]n2c1=O` here?
The inhibition was 2%.

With `Cc1ccccc1-c1nc(CN2CCC(C(=O)N3CCC(C(N)=O)CC3)CC2)c(C)o1` as the compound, how does the inhibition read?
Its inhibition is 0%.

With `Cc1[nH]n(C(N)=S)c(=O)c1C(c1ccccc1)C(C#N)C#N` (stereo not given) as the compound, how does the inhibition read?
Its inhibition is 0%.

How did the inhibition turn out when `CCOc1cc(C(=O)N2CCN(c3ccccc3)CC2)cc(OCC)c1OCC` was run?
The inhibition was 3%.

Which inhibition does the source give for `COc1ccc(/C=N/n2cc(-c3ccc(OC)cc3)nc2N)cc1` here?
Its inhibition is 0%.

Which inhibition does the source give for `O=S(=O)(Cc1ccccc1)N1CCCCCC1` here?
Its inhibition is 0%.

How did the inhibition turn out when `Cc1ccc(C(c2sc3ncnn3c2O)N2CC(C)CC(C)C2)cc1` (stereo not given) was run?
Its inhibition is 0%.

Which inhibition does the source give for `COC(=O)CNC(=O)COC(=O)c1cc(Cl)cc(Cl)c1N` here?
Its inhibition is 0%.

How did the inhibition turn out when `CCCCc1noc2c1/C(=N\O)CC(c1ccccc1)C2` (stereo not given) was run?
The inhibition was 3%.

For `CS(=O)(=O)Nc1ccc(C(=O)NCc2ccco2)cc1`, which inhibition is on record?
The inhibition was 0%.

Which inhibition does the source give for `CC(=O)NC(Cc1c[nH]c2ccccc12)C(=O)OCC(=O)Nc1cc(C)on1` (stereo not given) here?
Its inhibition is 0%.

With `Cc1nc(N2CCC(C)CC2)c2c(C)c(C(=O)O)sc2n1` as the compound, how does the inhibition read?
Its inhibition is 0%.

For `c1ccc(-n2c(Sc3cnccn3)nnc2-c2cccs2)cc1`, which inhibition is on record?
Its inhibition is 0%.

With `CSC1=N/C(=C\C=C\c2cccs2)C(=O)S1` as the compound, how does the inhibition read?
Its inhibition is 1%.

`Cc1ccc(-c2nn[nH]n2)cc1` was tested. Which inhibition did it give?
The inhibition was 0%.

For `COc1cc(NC2c3ccccc3C(=O)N2c2ccc(C)cn2)cc(OC)c1OC` (stereo not given), which inhibition is on record?
The inhibition was 0%.

For `CCN=C1SC(CC(=O)Nc2ccccc2OCC)C(=O)N1CC` (stereo not given), which inhibition is on record?
Its inhibition is 0%.

Which inhibition does the source give for `CC(=O)NC(CCS(C)(=O)=O)C(=O)Nc1cccc2ccccc12` (stereo not given) here?
Its inhibition is 0%.

For `c1ccc(-c2nnc(-c3ccco3)n2-c2ccccc2)cc1`, which inhibition is on record?
Its inhibition is 0%.

For `CCCC(=O)N1CC(=O)Nc2ccc(C)cc2C1c1ccc(F)cc1` (stereo not given), which inhibition is on record?
Its inhibition is 0%.

For `C/C=C/c1ccc(OCCn2cncn2)c(OC)c1`, which inhibition is on record?
The inhibition was 0%.

`O=C(NC12CC3CC(CC(C3)C1)C2)c1cncc(O)c1` was tested. Which inhibition did it give?
The inhibition was 2%.

With `CCC1(CC)C(=O)N(C)C(=O)NC1=NCc1ccccc1` as the compound, how does the inhibition read?
Its inhibition is 0%.
